Test results taken from PubChem BioAssay (NCI).
The panel holds about 79,000 compounds, 15% with a hit somewhere; the sample as a whole holds those more often. Calls of active or inactive are those of the source. No stated cut-off is given here; in the data, active means growth inhibition above about 70%; inactive means the rest.

Legend:
[1] = NCI Yeast Anticancer Drug Screen. Data for the rad52 strain (AID 147);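 further: 0% = growth of vehicle-treated control cultures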; conditions: S. cerevisiae rad52 mutant growth inhibition, hits give high values
Method in brief: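 Screen used a yeast mutant impaired in DNA repair. After compound exposure, growth was measured. Values reflect inhibition compared with vehicle-treated cells.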

[2] = NCI Yeast Anticancer Drug Screen. Data for the wt1 strain (AID 149);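 further: 0% = growth of vehicle-treated wt1 cultures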; conditions: S. cerevisiae wt1 strain (SPY 50644) growth inhibition, hits give high values
Method in brief: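 Vehicle-normalised growth inhibition; strain wt1; compound exposure.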

[3] = NCI Yeast Anticancer Drug Screen. Data for the rad50EPP+ strain (AID 151);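 further: 0% = growth of vehicle-treated control cultures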; conditions: S. cerevisiae rad50 mutant strain, hits give high values
Method in brief: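 Exposing the rad50EPP+ strain to each compound, growth was compared with vehicle-only cultures to give inhibition.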

[4] = NCI Yeast Anticancer Drug Screen. Data for the mgt1 strain (AID 153); conditions: S. cerevisiae mgt1 mutant growth inhibition, hits give high values
Method in brief: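 Genetically defined yeast (mgt1) treated with compound; inhibition of growth expressed against vehicle-treated controls.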

[5] = NCI Yeast Anticancer Drug Screen. Data for the rad50 strain (AID 155);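 further: 0% = growth of vehicle-only cultures of the same strain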; conditions: S. cerevisiae rad50 strain growth inhibition, hits give high values
Method in brief: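 A DNA repair-deficient yeast mutant serves as the test organism; compound-induced growth inhibition is calculated against vehicle-treated cells.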

[6] = NCI Yeast Anticancer Drug Screen. Data for the mec2-1 strain (AID 157); conditions: S. cerevisiae mec2-1 strain, hits give high values
Method in brief: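 Readout is yeast growth inhibition, normalised to vehicle-treated controls, in the mec2-1 strain exposed to compound.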

[7] = NCI Yeast Anticancer Drug Screen. Data for the rad14 strain (AID 159);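 further: 0% = growth of vehicle-treated control cultures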; conditions: S. cerevisiae rad14 strain growth inhibition, hits give high values
Method in brief: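 Vehicle-treated cultures served as the baseline for growth inhibition of a DNA repair-mutant yeast strain exposed to each compound.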

[8] = NCI Yeast Anticancer Drug Screen. Data for the sgs1 mgt1 strain (AID 161);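 further: 0% = growth of cultures given vehicle only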; conditions: S. cerevisiae sgs1 mgt1 strain, hits give high values
Method in brief: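 Percent growth inhibition was derived by comparing compound-exposed mutant yeast with vehicle-exposed cultures. The strain carries alterations in DNA damage repair.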

[9] = NCI Yeast Anticancer Drug Screen. Data for the CLN2oe strain (AID 163);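 further: 0% = growth of vehicle-only control cultures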; conditions: S. cerevisiae CLN2oe strain, hits give high values
Method in brief: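 Values reflect how much compound exposure reduced yeast growth, referenced to vehicle-exposed cells. Assay organism is a strain with a defined genetic change affecting cell-cycle control.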

[10] = NCI Yeast Anticancer Drug Screen. Data for the cln2 rad14 strain (AID 165);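 further: 0% = growth equal to vehicle treated cultures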; conditions: S. cerevisiae cln2 rad14 strain, hits give high values
Method in brief: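 Relative to vehicle controls, growth inhibition of compound-treated cln2 rad14 yeast was recorded.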

[11] = NCI Yeast Anticancer Drug Screen. Data for the bub3 strain (AID 167); conditions: S. cerevisiae bub3 mutant strain, hits give high values
Method in brief: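 Inhibition values come from growth of compound-treated mutant yeast normalised to vehicle-treated controls.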

[12] = NCI Yeast Anticancer Drug Screen. Data for the wt2 strain (AID 169);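 further: 0% = growth of vehicle-treated yeast cultures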; conditions: S. cerevisiae wt2 strain growth inhibition, hits give high values
Method in brief: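 Values express reduction in yeast growth under compound treatment, referenced to vehicle-treated cells.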

[13] = NCI Yeast Anticancer Drug Screen. Data for the mlh1 strain (AID 171);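 further: 0% = growth of vehicle-treated control cultures of the same strain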; conditions: S. cerevisiae mlh1 strain growth inhibition, hits give high values
Method in brief: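 Steps: expose the defined-mutant yeast strain to compound; expose a parallel culture to vehicle; measure growth; express compound effect as inhibition relative to the vehicle culture.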

[14] = NCI Yeast Anticancer Drug Screen. Data for the sgs1 strain (AID 173);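 further: 0% = growth of vehicle-only control cultures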; conditions: S. cerevisiae sgs1 mutant, hits give high values
Method in brief: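 Treat defined-mutant yeast with compound; measure growth; calculate inhibition relative to vehicle-treated cells.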

[15] = NCI Yeast Anticancer Drug Screen. Data for the mlh1 rad18 strain (AID 175); conditions: S. cerevisiae mlh1 rad18 strain growth inhibition, hits give high values
Method in brief: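 Test agents were incubated with a yeast strain of defined genotype (DNA damage repair defect). Inhibition of growth was derived by comparison with vehicle-exposed cultures.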

[16] = at 5.0 µM (retest, dose inferred, filed as 0.5)
[17] = at 50.0 µM (retest, dose inferred, filed as 5.0)

Measured: growth inhibition

Nc1ccccc1C(=O)OCCc1ccccc1
inactive: [1]; at 1.2 µM -9% | [1]; at 3.7 µM -4% | [1]; at 11.0 µM -21% | [1]; at 33.0 µM -3% | [2]; at 1.2 µM -25% | [2]; at 3.7 µM -6% | [2]; at 11.0 µM -23% | [2]; at 33.0 µM -26% | [3]; at 1.2 µM -23% | [3]; at 3.7 µM -9% | [3]; at 11.0 µM 13% | [3]; at 33.0 µM 22% | [4]; at 1.2 µM -74% | [4]; at 3.7 µM -63% | [4]; at 11.0 µM -62% | [4]; at 33.0 µM -52% | [5]; at 1.2 µM -3% | [5]; at 3.7 µM -7% | [5]; [16] 36% | [5]; at 11.0 µM -31% | [5]; at 33.0 µM 13% | [6]; at 1.2 µM -8% | [6]; at 3.7 µM -4% | [6]; [16] 38% | [6]; at 11.0 µM -6% | [6]; at 33.0 µM 13% | [6]; at 50.0 µM 48.1% | [7]; at 1.2 µM -19% | [7]; at 3.7 µM -10% | [7]; at 11.0 µM -21% | [7]; at 33.0 µM -12% | [8]; [16] -17% | [8]; at 50.0 µM 68% | [9]; at 1.2 µM 19% | [9]; at 3.7 µM 17% | [9]; at 11.0 µM 14% | [9]; at 33.0 µM -1% | [10]; [16] 62% | [10]; at 50.0 µM 44.5% | [11]; at 1.2 µM -10% | [11]; at 3.7 µM 0% | [11]; [16] 12% | [11]; at 11.0 µM -1% | [11]; at 33.0 µM 5% | [12]; at 1.2 µM -16% | [12]; at 3.7 µM -15% | [12]; at 11.0 µM 3% | [12]; at 33.0 µM -12% | [13]; at 1.2 µM -15% | [13]; at 3.7 µM -17% | [13]; at 11.0 µM -18% | [13]; at 33.0 µM -7% | [14]; at 1.2 µM -38% | [14]; at 3.7 µM -32% | [14]; at 11.0 µM -32% | [14]; at 33.0 µM -28% | [15]; [16] 34%
active: [1]; at 100.0 µM 91% | [2]; at 100.0 µM 92% | [3]; at 100.0 µM 73% | [4]; at 100.0 µM 96% | [5]; [17] 93% | [5]; at 50.0 µM 82.9% | [5]; at 100.0 µM 97% | [6]; [17] 99% | [6]; at 100.0 µM 85% | [7]; at 100.0 µM 97% | [8]; [17] 74% | [9]; at 100.0 µM 91% | [10]; [17] 76% | [11]; [17] 78% | [11]; at 50.0 µM 89.5% | [11]; at 100.0 µM 76% | [12]; at 100.0 µM 94% | [13]; at 100.0 µM 97% | [14]; at 100.0 µM 94% | [15]; [17] 87% | [15]; at 50.0 µM 85.7%
